Only a selection was taken, and hits are over-represented in it overall.
CBX7 inh = CBX7 chromodomain binding inhibitors, primary screen, biochemical, AlphaScreen | normalised signal (fraction of DMSO) (test concentration not listed) | AlphaScreen His6-CBX7 / biotin-H3K27me3 peptide binding; active compounds read low | 66,000 compounds, 1.1% hits | Chromobox protein homolog 7 (Homo sapiens), O95931; in the data active = normalised signal below about 0.5
Target sequence (O95931 whole entry, looked up): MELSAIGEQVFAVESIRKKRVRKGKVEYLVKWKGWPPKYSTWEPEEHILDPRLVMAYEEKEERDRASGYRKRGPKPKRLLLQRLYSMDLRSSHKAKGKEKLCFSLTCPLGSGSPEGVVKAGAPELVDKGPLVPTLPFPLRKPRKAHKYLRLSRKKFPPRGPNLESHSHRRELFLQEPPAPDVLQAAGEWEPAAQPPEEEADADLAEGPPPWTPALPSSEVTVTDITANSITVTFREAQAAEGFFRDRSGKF
Numbers without * were called inactive.

SMILES | CBX7 inh
Cc1onc(-c2c(F)cccc2Cl)c1C(=O)Nc1ccccc1 | 1
Cc1ccc2nc(-c3ccccn3)c(Nc3ccccc3C)n2c1 | 0.0067*
c1ccc2c(NC3CCCCCC3)ncnc2c1 | 1.1
Cc1ccc(Nc2c(-c3ccc(Cl)cc3)nc3cc(C)ccn23)cc1 | 1
O=C(Nc1ccc(Br)cc1)c1nc[nH]c1C(=O)O | 0*
O=C(CCCN1C(=O)c2cccnc2C1=O)Nc1ccc(F)c(F)c1 | 1.1
Cc1ccccc1CN1C(=O)C(O)(CC(=O)c2ccc(Cl)cc2)c2ccccc21 (stereo not drawn) | 0.87
CCCN1CCCc2cc(CN(CCCN3CCOCC3)C(=O)Nc3ccc(CC)cc3)ccc21 | 0.52
O=C(Nc1sc2c(c1C(=O)N1CCOCC1)CCCC2)c1ccccc1F | 0.83
Cc1c(NC(=O)c2ccccc2F)cccc1-c1nc2cc(Cl)ccc2o1 | 1.1
Cc1nn(-c2ccccc2)c(Cl)c1C(=O)Nc1ccc(C)c2cccnc12 | 0.96
Cc1ccc(-c2nc(CS(=O)(=O)CC(=O)NCCN(C)C3CCCCC3)c(C)o2)cc1 | 0.99
O=C(Nc1ccc(Cl)cc1)Nc1ccc(Nc2ccccc2)cc1 | 0.89
COc1ccc(C2NCCc3c2[nH]c2ccccc32)cc1CSc1nc2ccccc2[nH]1 (stereo not drawn) | 0.89
COc1ccc(CCNc2nc(C)nc3sc(C)c(C)c23)cc1OC | 1
Cc1ccn2c(Nc3ccccc3C)c(-c3ccccn3)nc2c1 | 0.0084*
COc1ccc(N2Cc3cccc(C(=O)NC4CCCCCC4)c3C2=O)cc1 | 1
Nc1nonc1C(=O)NCc1ccc(Cl)cc1 | 1.1
Cc1ccc(-c2nnc(Nc3cccc(O)c3)c3ccccc23)cc1 | 0.42*
COc1cccc(NC(=O)CN(c2ccc(C)cc2)S(=O)(=O)c2ccc(OC)c(OC)c2)c1 | 0.98
COC(=O)c1c[nH]n2c(NC3CCC(C)CC3)c(-c3ccc(OC(C)C)c(OC)c3)nc12 (stereo not drawn) | 0.12*
Cc1cccnc1NC(c1ccccc1)c1ccc2cccnc2c1O (stereo not drawn) | 0.032*
CCCN(CCC)S(=O)(=O)c1ccc(C(=O)Nc2nnc(COC)o2)cc1 | 0.82
Cc1cccc(NC(=O)CSc2nccn2-c2ccc(F)cc2)c1 | 0.8
CCCn1cnc2cc(NCc3cccc(Br)c3)ccc21 | 0.33*
SMILES | CBX7 inh
Cc1ccccc1Nc1c(-c2c[nH]c3ccccc23)nc2ccc(Br)cn12 | 0.53
Cc1ccn2c(Nc3ccc4c(c3)OCCO4)c(-c3cccs3)nc2c1 | 0.8
Cc1c(C(=O)NCC(C)C)sc2nc(-c3ccccc3)cn12 | 0.94
COc1ccc(C)cc1S(=O)(=O)NCCc1c(C)[nH]c2ccc(Br)cc12 | 1.1
CC1CCN(CCCNC(=O)CCCn2c(=O)[nH]c3ccccc3c2=O)CC1 | 1.1
O=C(Nc1ccc(S(=O)(=O)Nc2ncccn2)cc1)c1cc(-c2cccs2)nc2ccccc12 | 0.95
CN(CCc1ccccn1)c1ncnc2c1cnn2-c1ccccc1 | 0.96
CCOC(=O)c1cccc(NC(=O)c2cc3sccc3n2Cc2ccc(C)cc2)c1 | 0.88
CCCC1CCC(c2ccc(-c3noc(-c4ccncc4)n3)cc2)CC1 (stereo not drawn) | 1.1
CCC(CO)NCC(O)COc1cccc(OC)c1 (stereo not drawn) | 1
c1ccc(-c2csc(N3CCc4ccccc43)n2)cc1 | 1.1
O=C(NCc1ccccc1Cl)Nc1ccc2snnc2c1 | 1
COc1ccc(C)cc1S(=O)(=O)NCCc1c(C)[nH]c2ccc(C)cc12 | 0.4*
CCN1CCCc2cc(CN(CCN3CCOCC3)C(=O)Nc3ccc(C)c(C)c3)ccc21 | 0.22*
COC(=O)c1ccc(NC(=O)Cn2cnc3c(nnn3Cc3ccc(F)cc3)c2=O)cc1 | 1.1
Cc1nc2cc(-c3cccc(F)c3)nn2c(C)c1CCC(=O)Nc1cccc(Cl)c1C | 1
Cc1ccc2c(c1)c1c3n2CCN(CCC(N)=O)C3CCC1 (stereo not drawn) | 0.97
CC(=O)c1cccc(Nc2nc(-c3c(C)nc4ncccn34)cs2)c1 | 0.85
CCc1nnc(NC(=O)c2ccc(S(=O)(=O)N(CCC#N)CCC#N)cc2)o1 | 0.056*
COc1ccccc1N1CCN(Cc2cc(Cl)c3cccnc3c2O)CC1 | 0.00087*
COc1ccccc1N1CCN(Cc2nc(-c3ccccc3)no2)CC1 | 1
COc1ccc(-c2noc(CCC(=O)NCCCOC(C)C)n2)cc1 | 0.89
Cc1ccc2oc(-c3cccc(NC(=O)c4ccccc4)c3C)nc2c1 | 1
COCCN(CCOC)S(=O)(=O)c1ccc(C(=O)Nc2nnc(-c3ccc(OC)cc3)o2)cc1 | 0.79
Cc1ccc(-c2csc(Nc3ccc(S(=O)(=O)Nc4cc(C)on4)cc3)n2)cc1 | 0.98
SMILES | CBX7 inh
CCOC(=O)c1cnc2ccccc2c1NCc1ccccc1 | 1
CC1CCN(CCCNC(=O)CN2N=C(c3ccccc3)CCC2=O)CC1 | 1
COc1ccc(Nc2nc(-c3ccccc3Cl)nc3ccccc23)cc1 | 1.1
Cc1ccccc1OCc1nc(C#N)c(NCc2ccc3c(c2)OCO3)o1 | 0.91
O=C(C1CC1)N1CCc2cc(S(=O)(=O)N3CCCCC3c3cccnc3)ccc21 (stereo not drawn) | 0.96
Cc1cccc(NC(=O)CSc2nccn2-c2cccc(Cl)c2)c1C | 0.47*
CCCOc1ccc(C(=O)Nc2ccc3oc(-c4ccc(C)cc4C)nc3c2)cc1 | 1.1
O=C(NCc1ccc(F)cc1)c1ccc2c(c1)N(Cc1ccccc1F)C(=O)c1ccccc1S2 | 1
COC(=O)c1c[nH]n2c(NC3CCCCC3)c(-c3ccc(OCCC(C)C)c(OC)c3)nc12 | 0.37*
Cc1cccc(N2CCN(CCNC(=O)C(C)N3C(=O)CC(C)(C)Sc4ccccc43)CC2)c1C (stereo not drawn) | 0.99
O=S(=O)(c1ccc(-c2csc(Nc3ccc4c(c3)OCO4)n2)cc1)N1CCCCC1 | 0.84
O=C(CC1Nc2ccccc2NC1=O)NCCc1ccc(Cl)cc1 (stereo not drawn) | 0.98
O=C(c1cc2nc3c(c(C(F)(F)F)n2n1)CCc1ccccc1-3)N1CCN(Cc2ccccc2)CC1 | 1.1
O=C(Nc1ccccc1-c1nc2ccccc2s1)c1ccccc1Cl | 1
Cc1nc(N)sc1-c1csc(Nc2ncccn2)n1 | 0.69
Cc1c(C(=O)N2CCN(c3ccc(F)cc3)CC2)sc2ncnc(N3CCc4ccccc4C3)c12 | 0.92
O=C1C2C3C=CC(C3=C3CCCC3)C2C(=O)N1c1cccc(C(F)(F)F)c1 (stereo not drawn) | 0.91
Cc1ccc(OCc2nc(C#N)c(N3CCC(Cc4ccccc4)CC3)o2)cc1 | 0.6
CCCCN(CC)S(=O)(=O)c1ccc(C(=O)Nc2nnc(CC)o2)cc1 | 0.079*
CCNC(=O)CC1Sc2ccccc2NC1=O (stereo not drawn) | 0.91
Cc1ccc(NC(=O)C2(N(C)C(=O)Cc3nc(N)n[nH]3)CCCCC2)cc1 | 0.79
O=C(Nc1ccccn1)c1nc[nH]c1C(=O)O | 0.3*
Cc1ccccc1-c1nc(CN2CCC(C(=O)NC3CCCCCCC3)CC2)c(C)o1 | 0.86
O=C(C1CCCN(Cc2ccccc2)C1)N1CCCCCC1 (stereo not drawn) | 1
COc1cccc(CNc2ccc3c(c2)ncn3-c2ccccc2)c1OC | 0.26*
COC(=O)c1ccc(NC(=O)Nc2ccc3snnc3c2)cc1 | 1
Cc1cccc(Nc2nc3ccccc3nc2-n2nc(C)cc2C)c1 | 2.6
CC1CC(C)CN(S(=O)(=O)c2ccc(C(=O)Nc3nnc(-c4cccs4)o3)cc2)C1 (stereo not drawn) | 0.88

Source: PubChem BioAssay
